{"source": "PubChem BioAssay AID1813", "about": "(Broad Institute, 2009)", "note": "Among all 300,000 compounds or so, about 2,500 (0.83%) were called active. No stated cut-off is given here; in the data, active means inhibition above about 60%; inconclusive means no clear call, values can overlap the other calls; inactive means below that. Shown is part of a subset that was picked to be rich in actives."}
{"test": "5' untranslated region of α-synuclein, MLPCN primary screen (AID 1813);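 further: H4 neuroglioblastoma cells stably carrying SNCA 5'UTR luciferase fusion; 0% = DMSO wells and 100% = positive control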", "conditions": "alpha-synuclein 5'UTR reporter, inhibitor activity; active compounds read high; tested at 7.5 µM"}
{"smiles": "COc1ccc(-c2cn3ccsc3n2)cc1", "inhibition": "-105% (inactive)"}
{"smiles": "CCOC(=O)c1c(C)[nH]c(C)c1S(=O)(=O)NCCCc1ccco1", "inhibition": "0.398% (inactive)"}
{"smiles": "COc1cc(N=Cc2c(O)[nH]c3ccccc23)cc(OC)c1OC", "inhibition": "81% (active)"}
{"smiles": "COc1ccccc1C(=O)NNC(=O)CCN1C(=O)/C(=C\\c2ccccc2)SC1=S", "inhibition": "8.03% (inactive)"}
{"smiles": "CN1CCN(CCCNC(=O)c2ccc(/C=C3\\Oc4ccccc4N(Cc4ccc(Cl)cc4)C3=O)cc2)CC1", "inhibition": "96.5% (active)"}
{"smiles": "COc1ccc(NC(=O)C(C)SCc2ccccc2)cc1", "note": "(stereo not drawn)", "inhibition": "-18.2% (inactive)"}
{"smiles": "NC(=O)COC(=O)c1ccc2c(c1)C(=O)N(Cc1ccco1)C2=O", "inhibition": "-5.55% (inactive)"}
{"smiles": "Cc1cccc(NC(=O)c2nc(S(=O)(=O)Cc3ccccc3)ncc2Cl)c1", "inhibition": "84.8% (active)"}
{"smiles": "CC(C)C[C@H](CO)Nc1nc(N(C)c2cccc(Cl)c2)c2ncn(C(C)C)c2n1", "inhibition": "24.9% (inactive)"}
{"smiles": "O=C1C(=O)N(CCCO)C(c2ccccc2)/C1=C(\\O)c1ccc(Br)cc1", "note": "(stereo not drawn)", "inhibition": "4.06% (inactive)"}
{"smiles": "CC(=O)c1ccc(NC(=O)CCc2nnc3ccc(NCc4ccco4)nn23)cc1", "inhibition": "-95.3% (inactive)"}
{"smiles": "Nc1cc(N2CCCCCC2)c2nonc2c1[N+](=O)[O-]", "inhibition": "11% (inactive)"}
{"smiles": "COc1ccc(CCNC(=O)CN(C)S(=O)(=O)c2ccc3nc(C)sc3c2)cc1OC", "inhibition": "-0.864% (inactive)"}
{"smiles": "OCCN1CCN(c2nnc(-c3ccccc3)c3ccccc23)CC1", "inhibition": "18.9% (inactive)"}
{"smiles": "Cc1c(NC(=O)c2c([N+](=O)[O-])cnn2C)c(=O)n(-c2ccccc2)n1C", "inhibition": "3.28% (inactive)"}
{"smiles": "O=c1c2ccccc2nc2n1C1(CCCCC1)Cc1ccccc1-2", "inhibition": "0.0175% (inactive)"}
{"smiles": "FC(F)(F)c1cnc(Oc2ccccc2-c2nnc(-c3ccc(Cl)cc3)o2)c(Cl)c1", "inhibition": "-1.16% (inactive)"}
{"smiles": "CSc1nnc2ccc(-c3ccc(C)cc3)nn12", "inhibition": "16.4% (inactive)"}
{"smiles": "Cc1ccc(NC(=O)OCc2cncs2)cc1", "inhibition": "-112% (inactive)"}
{"smiles": "COC(=O)c1c(NC(=O)COc2ccc(Cl)cc2Cl)sc2c1CC(C)(C)NC2(C)C", "inhibition": "102% (active)"}
{"smiles": "Cc1ccccc1NC(=O)CCNS(=O)(=O)c1ccc2[nH]c(=O)oc2c1", "inhibition": "6.01% (inactive)"}
{"smiles": "COc1ccc(-n2nnnc2SCc2nc(N)nc(N3CCOCC3)n2)cc1", "inhibition": "13.4% (inactive)"}
{"smiles": "CN(c1ccc2nc3ccccc3c(=O)n2n1)C1CCCCC1", "inhibition": "119% (active)"}
{"smiles": "C=CCn1c(C)cc(C(=O)CN2C(=O)c3ccccc3C2=O)c1C", "inhibition": "47.1% (inactive)"}
{"smiles": "C=CCOc1ccc(/C=C2\\SC(=S)N(CCC(=O)O)C2=O)cc1", "inhibition": "80% (active)"}
{"smiles": "Cc1cccc(-[n+]2c(-c3cccc(Br)c3)[nH]c3nc4ccccc4nc32)c1", "inhibition": "73.9% (active)"}
{"smiles": "COc1ccc(NC(=O)CSc2ccc(-c3ccco3)nn2)c(OC)c1", "inhibition": "7.22% (inactive)"}
{"smiles": "COC(=O)c1c(NC(=O)c2ccc(S(=O)(=O)N3CCOCC3)cc2)sc2c1CCN(C(C)C)C2", "inhibition": "-85.3% (inactive)"}
{"smiles": "CCO[C@H]1OC(C(=O)N2CCN(Cc3ccccc3)CC2)=C[C@@H](c2cn(C(C)=O)c3ccccc23)[C@@H]1CCCO", "inhibition": "14.2% (inactive)"}
{"smiles": "CCOC(=O)CSC1=C(C#N)C(c2ccco2)C(C(=O)OCc2ccccc2)=C(C)N1", "note": "(stereo not drawn)", "inhibition": "10.5% (inactive)"}
{"smiles": "C/C(CC(=O)Nc1ccc(N(C)C)cc1)=N\\NC(=O)c1ccccc1F", "inhibition": "-40.2% (inactive)"}
{"smiles": "Cc1nn(C)c(C)c1CN(C(=O)CCc1nnc(Cc2c[nH]c3ccccc23)o1)C(C)C", "inhibition": "13.9% (inactive)"}
{"smiles": "CN(C)c1nc(N)nc(CSc2nnnn2-c2cccc3ccccc23)n1", "inhibition": "68.9% (active)"}
{"smiles": "COc1ccc(C)c(Cn2c(-c3nonc3N)nc3ccccc32)c1", "inhibition": "76.2% (active)"}
{"smiles": "COc1ccccc1OC(C)C(=O)Nc1ccc(S(=O)(=O)Nc2nccs2)cc1", "note": "(stereo not drawn)", "inhibition": "8.93% (inactive)"}
{"smiles": "CCc1nc2cccnc2n1-c1ccc(C(=O)O)cc1", "inhibition": "-14.6% (inactive)"}
{"smiles": "CCCOc1cccc(C(=O)Nc2nnn(CCC)n2)c1", "inhibition": "-87.6% (inactive)"}
{"smiles": "CCOc1cc(N2CCOCC2)c(OCC)cc1NC(=O)COc1cccc(Cl)c1", "inhibition": "9.4% (inactive)"}
{"smiles": "CCCOC1CCCN(C(=O)c2cc(COc3cncc(Cl)c3)on2)C1", "note": "(stereo not drawn)", "inhibition": "-219% (inactive)"}
{"smiles": "Cc1ccc(-c2cn3cc([N+](=O)[O-])ccc3n2)cc1", "inhibition": "22.1% (inactive)"}
{"smiles": "CN(C)CCCN(C(=O)c1ccc(S(=O)(=O)N2CCCCCC2)cc1)c1nc2cc3c(cc2s1)OCCO3", "inhibition": "-27.7% (inactive)"}
{"smiles": "Cc1oc2nc(SCC(=O)Nc3ccc(S(N)(=O)=O)cc3)nc(NC(=O)c3ccccc3)c2c1C", "inhibition": "-1.45% (inactive)"}
{"smiles": "CSCCC(NS(=O)(=O)c1ccc2c(c1)oc(=O)n2C)C(=O)NC1CCCc2ccccc21", "note": "(stereo not drawn)", "inhibition": "1.15% (inactive)"}
{"smiles": "NC(=O)C1CCN(Cc2nc3c(Br)cc(Br)cc3c(=O)[nH]2)CC1", "inhibition": "31.8% (inactive)"}
{"smiles": "Cc1cc(C(=O)Cn2cnc3cc([N+](=O)[O-])ccc3c2=O)c(C)n1CC1CCCO1", "note": "(stereo not drawn)", "inhibition": "-21.1% (inactive)"}
{"smiles": "COC(=O)c1scc(C)c1NC(=O)CSc1ccc(Cl)cc1", "inhibition": "14.7% (inactive)"}
{"smiles": "O=C(NCCCCCCCCCNC(=O)C(F)(F)F)C(F)(F)F", "inhibition": "9.8% (inactive)"}
{"smiles": "COc1cccc(Oc2ccc(N)cc2)c1", "inhibition": "5.65% (inactive)"}
